According to PubChem BioAssay (NCI):
Compounds without any hit were thinned out: in the full panel of roughly 79,000, 15% have a hit. Activity calls are given as the source filed them. Rule as the data show it: active = growth inhibition above about 70%; inactive = the rest.

Experiments:
[1] = NCI Yeast Anticancer Drug Screen. Data for the wt1 strain (AID 149);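 also: 0% = growth of vehicle-treated wt1 cultures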; conditions: S. cerevisiae wt1 strain (SPY 50644) growth inhibition, hits give high values
Outline: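 Compounds are added to wt1 yeast cultures. Growth is then measured. Inhibition is expressed relative to vehicle-treated controls.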

[2] = NCI Yeast Anticancer Drug Screen. Data for the mgt1 strain (AID 153); conditions: S. cerevisiae mgt1 mutant growth inhibition, hits give high values
Outline: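 After exposure of the mgt1 yeast mutant to compound, growth was measured and reported as inhibition compared with vehicle controls.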

[3] = NCI Yeast Anticancer Drug Screen. Data for the rad50 strain (AID 155);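 also: 0% = growth of vehicle-only cultures of the same strain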; conditions: S. cerevisiae rad50 strain growth inhibition, hits give high values
Outline: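 Inhibition values express reduced yeast growth in compound-treated cultures relative to vehicle-treated controls.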

[4] = NCI Yeast Anticancer Drug Screen. Data for the mec2-1 strain (AID 157); conditions: S. cerevisiae mec2-1 strain, hits give high values
Outline: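 Test agents were screened against the mec2-1 yeast strain, with defined DNA repair or cell cycle alteration. Growth was scored as inhibition against vehicle-only controls.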

[5] = NCI Yeast Anticancer Drug Screen. Data for the rad14 strain (AID 159);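 also: 0% = growth of vehicle-treated control cultures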; conditions: S. cerevisiae rad14 strain growth inhibition, hits give high values
Outline: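 A mutant yeast strain defective in DNA damage repair is treated with compound; inhibition of its growth is scored against untreated, vehicle-exposed cultures.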

[6] = NCI Yeast Anticancer Drug Screen. Data for the sgs1 mgt1 strain (AID 161);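 also: 0% = growth of cultures given vehicle only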; conditions: S. cerevisiae sgs1 mgt1 strain, hits give high values
Outline: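 Inhibition of yeast growth, normalised to vehicle-treated controls, is reported for a strain bearing genetic alterations in DNA damage repair.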

[7] = NCI Yeast Anticancer Drug Screen. Data for the CLN2oe strain (AID 163);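 also: 0% = growth of vehicle-only control cultures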; conditions: S. cerevisiae CLN2oe strain, hits give high values
Outline: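 Here, growth inhibition in a cell-cycle-altered yeast strain after compound exposure was quantified against vehicle control growth.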

[8] = NCI Yeast Anticancer Drug Screen. Data for the cln2 rad14 strain (AID 165);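 also: 0% = growth equal to vehicle treated cultures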; conditions: S. cerevisiae cln2 rad14 strain, hits give high values
Outline: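 Growth of compound-exposed yeast (cln2 rad14 genotype) measured and expressed as inhibition relative to vehicle.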

[9] = NCI Yeast Anticancer Drug Screen. Data for the bub3 strain (AID 167); conditions: S. cerevisiae bub3 mutant strain, hits give high values
Outline: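 Steps: expose the mutant yeast strain to compound; grow alongside vehicle-treated cultures; measure growth; express inhibition against the vehicle cultures.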

[10] = NCI Yeast Anticancer Drug Screen. Data for the wt2 strain (AID 169);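 also: 0% = growth of vehicle-treated yeast cultures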; conditions: S. cerevisiae wt2 strain growth inhibition, hits give high values
Outline: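 Genetically defined yeast strains from a DNA-repair/cell-cycle panel were used. Compound-exposed yeast growth was measured, and the inhibition was calculated relative to vehicle treatment.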

[11] = NCI Yeast Anticancer Drug Screen. Data for the mlh1 strain (AID 171);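 also: 0% = growth of vehicle-treated control cultures of the same strain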; conditions: S. cerevisiae mlh1 strain growth inhibition, hits give high values
Outline: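 Here the genetically defined yeast mutant is grown with each compound, and the extent to which its growth falls below that of vehicle-exposed cells is reported.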

[12] = NCI Yeast Anticancer Drug Screen. Data for the sgs1 strain (AID 173);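 also: 0% = growth of vehicle-only control cultures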; conditions: S. cerevisiae sgs1 mutant, hits give high values
Outline: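 Relative growth inhibition, referenced to vehicle, was determined in a yeast strain with a defined alteration affecting DNA damage repair or cell cycle control after compound exposure.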

[13] = NCI Yeast Anticancer Drug Screen. Data for the mlh1 rad18 strain (AID 175); conditions: S. cerevisiae mlh1 rad18 strain growth inhibition, hits give high values
Outline: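 In this whole-cell yeast screen, a strain with altered DNA damage repair is challenged with compound, and its growth is measured against matched vehicle-treated controls.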

[14] = NCI Yeast Anticancer Drug Screen. Data for the rad18 strain (AID 177); conditions: S. cerevisiae rad18 mutant growth inhibition, hits give high values
Outline: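 Screen uses a yeast strain with a defined lesion in DNA damage repair; compound effect is read as loss of growth compared to untreated vehicle cultures.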

[15] = NCI Yeast Anticancer Drug Screen. Data for the rad50EPP+ strain (AID 151);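 also: 0% = growth of vehicle-treated control cultures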; conditions: S. cerevisiae rad50 mutant strain, hits give high values
Outline: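 One strain with a rad50 alteration (rad50EPP+) was compound-treated, its growth then compared to that of vehicle controls.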

[16] = at 5.0 µM (retest, dose inferred, filed as 0.5)
[17] = at 50.0 µM (retest, dose inferred, filed as 5.0)

Measured: growth inhibition

COc1ccc(/C=C/C(=O)C(C)(C)Br)cc1
active: [2]; at 100.0 µM 71% | [3]; at 3.7 µM 74% | [3]; [16] 75% | [3]; at 11.0 µM 88% | [3]; at 33.0 µM 93% | [3]; [17] 96% | [3]; at 50.0 µM 94.5% | [3]; at 100.0 µM 96% | [4]; at 3.7 µM 71% | [4]; at 11.0 µM 96% | [4]; at 33.0 µM 97% | [4]; [17] 98% | [4]; at 50.0 µM 96.6% | [4]; at 100.0 µM 97% | [5]; at 11.0 µM 93% | [5]; at 33.0 µM 96% | [5]; at 100.0 µM 99% | [6]; [16] 86% | [6]; [17] 97% | [6]; at 50.0 µM 93.7% | [7]; at 100.0 µM 89% | [8]; [17] 92% | [8]; at 50.0 µM 91.5% | [9]; [17] 99% | [9]; at 50.0 µM 73.3% | [9]; at 100.0 µM 82% | [10]; at 100.0 µM 89% | [11]; at 100.0 µM 94% | [12]; at 3.7 µM 87% | [12]; at 11.0 µM 91% | [12]; at 33.0 µM 92% | [12]; at 100.0 µM 95% | [13]; [16] 89% | [13]; [17] 99% | [13]; at 50.0 µM 94.4% | [14]; at 1.2 µM 96% | [14]; at 3.7 µM 97% | [14]; at 11.0 µM 97% | [14]; at 33.0 µM 97% | [14]; at 100.0 µM 98%
inactive: [1]; at 1.2 µM 4% | [1]; at 3.7 µM 12% | [1]; at 11.0 µM 15% | [1]; at 33.0 µM 19% | [1]; at 100.0 µM 33% | [2]; at 1.2 µM 0% | [2]; at 3.7 µM 9% | [2]; at 11.0 µM 18% | [2]; at 33.0 µM 27% | [3]; at 1.2 µM 41% | [4]; at 1.2 µM 24% | [4]; [16] 11% | [5]; at 1.2 µM 28% | [5]; at 3.7 µM 69% | [7]; at 1.2 µM 0% | [7]; at 3.7 µM 3% | [7]; at 11.0 µM 20% | [7]; at 33.0 µM 36% | [8]; [16] 52% | [9]; at 1.2 µM -9% | [9]; at 3.7 µM -7% | [9]; [16] 26% | [9]; at 11.0 µM 4% | [9]; at 33.0 µM 25% | [10]; at 1.2 µM 2% | [10]; at 3.7 µM 10% | [10]; at 11.0 µM 26% | [10]; at 33.0 µM 37% | [11]; at 1.2 µM 5% | [11]; at 3.7 µM 19% | [11]; at 11.0 µM 33% | [11]; at 33.0 µM 54% | [12]; at 1.2 µM 69%

CCC/C(Cl)=N\OC(=O)Nc1cccc(C(F)(F)F)c1
inactive: [1]; at 1.2 µM 1% | [1]; at 3.7 µM 2% | [1]; at 11.0 µM 0% | [1]; at 33.0 µM 2% | [1]; at 100.0 µM 5% | [15]; at 1.2 µM 27% | [15]; at 3.7 µM 32% | [15]; at 11.0 µM 36% | [15]; at 33.0 µM 35% | [15]; at 100.0 µM 25% | [2]; at 1.2 µM 7% | [2]; at 3.7 µM 37% | [2]; at 11.0 µM 68% | [2]; at 100.0 µM 66% | [3]; at 1.2 µM 12% | [3]; at 3.7 µM 14% | [3]; [16] -15% | [3]; at 11.0 µM 13% | [3]; at 33.0 µM 25% | [3]; at 100.0 µM 26% | [4]; at 1.2 µM 15% | [4]; at 3.7 µM 18% | [4]; [16] 16% | [4]; at 11.0 µM 19% | [4]; at 33.0 µM 20% | [4]; at 100.0 µM 23% | [5]; at 1.2 µM 12% | [5]; at 3.7 µM 14% | [5]; at 11.0 µM 16% | [5]; at 33.0 µM 23% | [5]; at 100.0 µM 20% | [6]; [16] 6% | [7]; at 1.2 µM 15% | [7]; at 3.7 µM 5% | [7]; at 11.0 µM 4% | [7]; at 33.0 µM 6% | [7]; at 100.0 µM 18% | [8]; [16] 56% | [9]; at 1.2 µM 34% | [9]; at 3.7 µM 44% | [9]; [16] 9% | [9]; at 11.0 µM 51% | [9]; at 33.0 µM 47% | [9]; at 100.0 µM 46% | [10]; at 1.2 µM 21% | [10]; at 3.7 µM 38% | [10]; at 11.0 µM 61% | [11]; at 1.2 µM 3% | [11]; at 3.7 µM 7% | [11]; at 11.0 µM 16% | [11]; at 33.0 µM 18% | [11]; at 100.0 µM 17% | [12]; at 1.2 µM 50% | [12]; at 3.7 µM 62% | [13]; [16] -10% | [14]; at 1.2 µM -7% | [14]; at 3.7 µM -8% | [14]; at 11.0 µM -7% | [14]; at 33.0 µM -16% | [14]; at 100.0 µM 2%
active: [2]; at 33.0 µM 78% | [3]; [17] 99% | [3]; at 50.0 µM 87.1% | [4]; [17] 98% | [4]; at 50.0 µM 91.8% | [6]; [17] 99% | [6]; at 50.0 µM 85.8% | [8]; [17] 98% | [8]; at 50.0 µM 89.7% | [9]; [17] 98% | [9]; at 50.0 µM 87.7% | [10]; at 33.0 µM 83% | [10]; at 100.0 µM 77% | [12]; at 11.0 µM 81% | [12]; at 33.0 µM 90% | [12]; at 100.0 µM 88% | [13]; [17] 99% | [13]; at 50.0 µM 83.7%
